Drawing on paper PMC7862700, “An all-to-all approach to the identification of sequence-specific readers for epigenetic DNA modifications on cytosine”, this text covers binding signal for one sequence.

What all share (test): DAPPL (digital affinity profiling via proximity ligation, sequencing); 10 mM Tris-HCl pH 7.5, 50 mM NaCl, 1 mM DTT, 4% glycerol, room temperature, 30 min; GST-TFs on glutathione beads, 16-mer random dsDNA library, 0.1% formaldehyde crosslink after washing; high values mean tight binding
The target in one experiment is T1, FLI1 (Homo sapiens, UniProt Q01543 1-452).
T1 sequence: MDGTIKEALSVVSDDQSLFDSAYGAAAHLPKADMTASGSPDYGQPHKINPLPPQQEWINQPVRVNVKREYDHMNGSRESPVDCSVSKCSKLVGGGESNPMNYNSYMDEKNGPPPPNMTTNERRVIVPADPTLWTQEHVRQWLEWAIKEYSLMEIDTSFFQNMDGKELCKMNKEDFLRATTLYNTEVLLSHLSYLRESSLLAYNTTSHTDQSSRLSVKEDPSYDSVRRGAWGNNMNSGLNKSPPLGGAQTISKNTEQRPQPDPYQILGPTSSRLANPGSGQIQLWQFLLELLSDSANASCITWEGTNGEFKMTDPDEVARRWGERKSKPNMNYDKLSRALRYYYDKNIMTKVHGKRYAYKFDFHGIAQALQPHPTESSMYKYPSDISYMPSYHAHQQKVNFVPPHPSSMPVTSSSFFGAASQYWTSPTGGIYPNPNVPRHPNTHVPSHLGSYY
Conditions: protein: recombinant; tags: N-terminal GST; dsDNA, one strand shown. A digest of the protocol:
(§1)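 Each value of binding signal is a hexamer's read frequency for a factor divided by the same hexamer's frequency in the tag-only sample. Barcoded, bead-captured GST fusions of human transcription factors made in yeast were pooled with that sample and incubated with 200 nmole of a random double-stranded 16-mer DNA library in Tris/NaCl/DTT/glycerol buffer at room temperature for 30 min. Washing, 0.1% formaldehyde crosslinking, proximity ligation, PCR and Illumina NextSeq500 sequencing followed.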

For another experiment, the target named is T2, ELK1 (Homo sapiens, UniProt P19419 1-428).
T2 sequence: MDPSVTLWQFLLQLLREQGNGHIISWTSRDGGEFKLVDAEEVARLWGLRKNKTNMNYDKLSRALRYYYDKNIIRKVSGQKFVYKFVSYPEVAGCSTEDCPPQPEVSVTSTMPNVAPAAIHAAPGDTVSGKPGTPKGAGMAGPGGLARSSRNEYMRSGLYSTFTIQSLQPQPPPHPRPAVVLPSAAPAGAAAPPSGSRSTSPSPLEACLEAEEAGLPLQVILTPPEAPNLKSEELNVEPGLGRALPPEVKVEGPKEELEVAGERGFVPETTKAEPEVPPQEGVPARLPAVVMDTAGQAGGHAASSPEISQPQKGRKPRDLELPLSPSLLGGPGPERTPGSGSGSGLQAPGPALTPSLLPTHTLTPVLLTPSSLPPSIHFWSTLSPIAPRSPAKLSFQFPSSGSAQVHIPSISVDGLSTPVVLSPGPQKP
Conditions: protein: recombinant; tags: N-terminal GST; dsDNA, one strand shown. A digest of the protocol:
as §1

For the next experiment, the target named is T3, GABPA (Homo sapiens, UniProt Q06546 1-454).
T3 sequence: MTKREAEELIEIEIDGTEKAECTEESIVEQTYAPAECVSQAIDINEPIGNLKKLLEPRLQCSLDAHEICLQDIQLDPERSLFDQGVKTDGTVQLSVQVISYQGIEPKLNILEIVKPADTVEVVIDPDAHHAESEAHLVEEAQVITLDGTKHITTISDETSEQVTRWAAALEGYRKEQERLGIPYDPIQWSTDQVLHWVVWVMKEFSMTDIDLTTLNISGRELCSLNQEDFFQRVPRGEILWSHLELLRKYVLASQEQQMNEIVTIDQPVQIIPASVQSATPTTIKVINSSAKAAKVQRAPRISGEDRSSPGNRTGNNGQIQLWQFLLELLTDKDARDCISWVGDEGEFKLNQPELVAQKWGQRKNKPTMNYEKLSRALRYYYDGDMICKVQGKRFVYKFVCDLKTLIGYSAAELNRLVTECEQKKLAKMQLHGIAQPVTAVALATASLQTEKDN
Conditions: protein: recombinant; tags: N-terminal GST; dsDNA, one strand shown. The gist of the method:
as §1

In the next experiment the target is T4, ERG (Homo sapiens, UniProt P11308 1-479).
T4 sequence: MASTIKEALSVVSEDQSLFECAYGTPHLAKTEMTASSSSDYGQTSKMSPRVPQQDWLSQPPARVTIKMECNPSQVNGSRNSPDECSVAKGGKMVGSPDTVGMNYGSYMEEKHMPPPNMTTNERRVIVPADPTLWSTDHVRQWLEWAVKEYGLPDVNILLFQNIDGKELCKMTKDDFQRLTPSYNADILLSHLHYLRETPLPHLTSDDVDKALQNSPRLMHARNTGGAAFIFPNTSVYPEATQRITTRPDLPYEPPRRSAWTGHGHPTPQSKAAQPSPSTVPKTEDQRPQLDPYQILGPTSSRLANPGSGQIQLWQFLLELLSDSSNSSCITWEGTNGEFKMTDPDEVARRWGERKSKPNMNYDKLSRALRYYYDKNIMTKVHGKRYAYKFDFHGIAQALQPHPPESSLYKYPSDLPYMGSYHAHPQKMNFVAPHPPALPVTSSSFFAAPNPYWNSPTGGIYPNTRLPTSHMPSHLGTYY
The conditions noted are these: protein: recombinant; tags: N-terminal GST; dsDNA, one strand shown. The gist of the method:
as §1

Another experiment addresses ELF1 (Homo sapiens, UniProt P32519 1-619). The conditions noted are these: protein: recombinant; tags: N-terminal GST; dsDNA, one strand shown. The gist of the method:
as §1

In a further experiment the target is T5, EHF (Homo sapiens, UniProt Q9NZC4 1-300).
T5 sequence: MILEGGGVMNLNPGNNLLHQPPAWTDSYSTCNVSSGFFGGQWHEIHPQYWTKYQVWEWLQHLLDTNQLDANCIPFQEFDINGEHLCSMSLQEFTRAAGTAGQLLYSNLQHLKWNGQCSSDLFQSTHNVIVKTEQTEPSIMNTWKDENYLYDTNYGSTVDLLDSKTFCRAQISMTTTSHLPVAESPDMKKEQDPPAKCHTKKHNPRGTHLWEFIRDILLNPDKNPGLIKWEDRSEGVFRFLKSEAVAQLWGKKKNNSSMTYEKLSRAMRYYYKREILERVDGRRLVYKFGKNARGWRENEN
The conditions noted are these: protein: recombinant; tags: N-terminal GST; dsDNA, one strand shown. A digest of the protocol: as §1

In another experiment the target is HSF1 (Homo sapiens, UniProt Q00613 1-529). The conditions noted are these: protein: recombinant; tags: N-terminal GST; chain copies: 3; dsDNA, one strand shown. A digest of the protocol: as §1
For the next experiment, the target named is ELF4 (Homo sapiens, UniProt Q99607 1-663). Conditions: protein: recombinant; tags: N-terminal GST; dsDNA, one strand shown. The gist of the method: as §1
The next experiment addresses T6, ELK4 (Homo sapiens, UniProt P28324-2 1-405).
T6 sequence: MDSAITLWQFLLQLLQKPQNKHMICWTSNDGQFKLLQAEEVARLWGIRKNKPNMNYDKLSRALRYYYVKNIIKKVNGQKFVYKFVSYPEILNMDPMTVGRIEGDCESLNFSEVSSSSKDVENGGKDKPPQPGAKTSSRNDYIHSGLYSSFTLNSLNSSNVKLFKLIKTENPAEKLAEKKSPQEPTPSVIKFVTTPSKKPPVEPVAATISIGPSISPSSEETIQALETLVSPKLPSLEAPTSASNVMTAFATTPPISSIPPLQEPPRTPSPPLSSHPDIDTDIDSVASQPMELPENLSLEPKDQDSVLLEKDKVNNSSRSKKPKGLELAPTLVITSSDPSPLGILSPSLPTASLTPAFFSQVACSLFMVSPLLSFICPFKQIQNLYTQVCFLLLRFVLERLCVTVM
The conditions noted are these: protein: recombinant; tags: N-terminal GST; dsDNA, one strand shown. The gist of the method: as §1

ELF4, sequence (Q99607 whole entry): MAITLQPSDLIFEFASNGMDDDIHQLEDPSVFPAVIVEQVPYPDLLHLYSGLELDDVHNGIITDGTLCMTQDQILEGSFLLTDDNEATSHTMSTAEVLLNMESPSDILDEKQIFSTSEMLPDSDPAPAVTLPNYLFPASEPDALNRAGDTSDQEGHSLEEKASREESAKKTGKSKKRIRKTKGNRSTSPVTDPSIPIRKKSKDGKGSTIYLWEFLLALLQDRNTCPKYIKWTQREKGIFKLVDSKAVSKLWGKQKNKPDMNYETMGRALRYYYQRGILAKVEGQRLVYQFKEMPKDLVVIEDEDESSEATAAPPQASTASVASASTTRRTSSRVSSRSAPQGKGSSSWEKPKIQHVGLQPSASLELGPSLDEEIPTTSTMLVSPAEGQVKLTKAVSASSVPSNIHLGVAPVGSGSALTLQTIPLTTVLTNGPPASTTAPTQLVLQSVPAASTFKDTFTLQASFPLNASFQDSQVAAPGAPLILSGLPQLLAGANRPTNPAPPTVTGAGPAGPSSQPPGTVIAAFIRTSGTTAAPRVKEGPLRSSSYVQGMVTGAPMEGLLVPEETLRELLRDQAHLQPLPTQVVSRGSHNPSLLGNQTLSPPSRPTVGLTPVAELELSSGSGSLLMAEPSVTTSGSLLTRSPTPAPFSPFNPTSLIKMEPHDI
HSF1, sequence (Q00613 whole entry): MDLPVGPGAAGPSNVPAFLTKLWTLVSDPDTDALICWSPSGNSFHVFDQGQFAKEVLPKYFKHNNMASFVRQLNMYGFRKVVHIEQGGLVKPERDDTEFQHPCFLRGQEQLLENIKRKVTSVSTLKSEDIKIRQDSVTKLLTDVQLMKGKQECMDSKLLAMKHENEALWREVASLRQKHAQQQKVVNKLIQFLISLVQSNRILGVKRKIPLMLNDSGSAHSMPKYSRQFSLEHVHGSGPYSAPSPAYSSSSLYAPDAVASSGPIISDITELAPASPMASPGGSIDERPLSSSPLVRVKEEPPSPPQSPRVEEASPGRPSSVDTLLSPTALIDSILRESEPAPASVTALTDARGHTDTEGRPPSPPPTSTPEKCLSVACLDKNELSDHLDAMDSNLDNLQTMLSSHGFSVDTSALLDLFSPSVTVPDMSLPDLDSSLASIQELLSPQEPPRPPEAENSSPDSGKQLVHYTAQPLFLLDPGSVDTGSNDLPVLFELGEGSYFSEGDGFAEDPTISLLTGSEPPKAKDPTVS
ELF1, sequence (P32519 whole entry): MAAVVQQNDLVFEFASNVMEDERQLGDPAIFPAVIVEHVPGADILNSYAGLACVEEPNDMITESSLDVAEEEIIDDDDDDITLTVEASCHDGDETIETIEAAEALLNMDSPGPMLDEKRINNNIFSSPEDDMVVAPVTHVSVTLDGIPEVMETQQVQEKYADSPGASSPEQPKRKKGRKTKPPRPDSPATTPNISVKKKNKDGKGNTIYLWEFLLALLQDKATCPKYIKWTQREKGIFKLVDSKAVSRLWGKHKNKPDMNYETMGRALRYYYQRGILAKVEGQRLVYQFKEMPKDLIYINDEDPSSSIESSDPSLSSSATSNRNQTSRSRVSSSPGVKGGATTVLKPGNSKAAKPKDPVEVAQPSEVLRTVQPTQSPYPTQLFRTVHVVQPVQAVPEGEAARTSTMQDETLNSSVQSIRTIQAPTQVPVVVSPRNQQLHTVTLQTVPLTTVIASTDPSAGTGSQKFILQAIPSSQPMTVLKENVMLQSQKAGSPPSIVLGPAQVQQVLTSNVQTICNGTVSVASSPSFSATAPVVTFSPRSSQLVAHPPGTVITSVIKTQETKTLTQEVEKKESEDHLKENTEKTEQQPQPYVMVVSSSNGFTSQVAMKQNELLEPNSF

Take AGAACA: the binding signal in the experiment with FLI1 is 1.06 fold enrichment (6-mer frequency, TF over GST control); with ELK1, 1.06 fold enrichment (6-mer frequency, TF over GST control); in the experiment with GABPA it was 1.11 fold enrichment (6-mer frequency, TF over GST control); in the experiment with ERG, 1.01 fold enrichment (6-mer frequency, TF over GST control); with ELF1 it was 1.07 fold enrichment (6-mer frequency, TF over GST control); in the experiment with EHF it was 1.02 fold enrichment (6-mer frequency, TF over GST control). The binding signal with HSF1 is 2.37 fold enrichment (6-mer frequency, TF over GST control); with ELF4 it was 1.06 fold enrichment (6-mer frequency, TF over GST control); in the experiment with ELK4 it was 1.02 fold enrichment (6-mer frequency, TF over GST control).
